Shown are actives, neighbours in structure and some others; about 0.82% of the full set was active somewhere.
GPT2 inhibitor – blocks human glutamate pyruvate transaminase 2; Q8TD30; Recombinant GPT2, coupled pyruvate oxidase/HRP Amplex Red fluorescence; Potency, µM (titrated, usually from 57.7 µM), most hits filed as inhibitors; 0.25% of 100,000 active; also: nearly all actives have a fitted effect of over 60% in size
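Fluorescence read-out: pyruvate from GPT2 turnover coupled to pyruvate oxidase, HRP and Amplex Red (0.2mM ThPP, 0.2U/mL PO and HRP, 50uM Amplex final). Substrates 250uM a-KG, 2mM L-alanine; enzyme 10ng/uL; 30 min RT.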
IP6K1 inh – IP6K1 kinase inhibition; Q92551; IP6K1 kinase, ADP-Glo luminescence, 2 h; active compounds read low; activity change, % (series mostly up to about 58 µM); 0.81% of 140,000 active; in the data active = activity change below about -25%
Target sequence (Q92551 whole entry, looked up): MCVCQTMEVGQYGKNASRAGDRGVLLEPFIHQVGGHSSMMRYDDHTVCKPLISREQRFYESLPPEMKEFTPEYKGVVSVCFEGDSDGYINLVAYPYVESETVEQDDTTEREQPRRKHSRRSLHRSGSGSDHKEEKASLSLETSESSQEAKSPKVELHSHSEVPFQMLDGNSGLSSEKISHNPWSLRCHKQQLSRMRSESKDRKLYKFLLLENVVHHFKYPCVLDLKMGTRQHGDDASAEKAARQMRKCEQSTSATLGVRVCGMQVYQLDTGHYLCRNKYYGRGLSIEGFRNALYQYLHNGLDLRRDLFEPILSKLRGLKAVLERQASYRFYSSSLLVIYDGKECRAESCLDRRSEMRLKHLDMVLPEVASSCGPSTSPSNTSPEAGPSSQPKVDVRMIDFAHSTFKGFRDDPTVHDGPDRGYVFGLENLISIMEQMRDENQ
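ADP-Glo luminescence measures ADP made by human IP6K1 during a 2 h RT reaction with ATP/IP6 (mix at 1.3 mM/130 uM); top library doses 57.5 and 19.1 uM final.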
IP6K1 inh cnf – human IP6K1 inhibition, confirmatory. shares compounds with IP6K1 inh. 13% of 1,200 active. Potency, µM (series often up to 49 µM), hits mostly inhibitors. recombinant IP6K1 kinase, ADP-Glo luminescence, 2 h; also: nearly all actives have a fitted effect of over 65% in size
Of the large screens only hits and unclear results are named; the others gave an inactive call (follow-up assays come after a bar, where shown); ! = repeats disagree. Unless noted, calls follow the shape of the dose curve; as a rule, active = well fitted curve in the direction sought with a large enough effect; inconclusive = small, poorly fitted or top-dose-only effect, or another doubt; inactive = no such curve, though single readings can be large; an effect the other way counts as inactive or inconclusive.

COc1ccc(CNC(=O)C2CCN(S(=O)(=O)c3ccc(C)cc3)CC2)cc1	none (no result: GPT2 inhibitor)
COC(=O)c1ccc([C@H]2Nc3ccc(S(=O)(=O)Nc4ccc(F)cc4)cc3[C@H]3C=CC[C@H]32)cc1	none (no result: GPT2 inhibitor)
COCCN1C(=O)c2cccn2CC1CNC(=O)c1ccc(OC)c(OC)c1 (configuration not stated)	none
N#Cc1cccnc1-c1ccc(C(=O)N2CCC(NC(=O)C3CCCC3)CC2)cc1	none
Oc1ccc(C2CNCCc3c2cc(O)c(O)c3Cl)cc1 (configuration not stated)	GPT2 inhibitor inconclusive
Cc1ccc(CC(=O)N2CCC(Cc3nc(C(C)C)no3)CC2)cc1	none
CC(C)NC(=O)N1CCC(N2CCN(Cc3ccc(F)cc3)C(=O)C2=O)CC1	none (no result: GPT2 inhibitor)
COC(=O)N1CCN(CCCn2nc3n(c2=O)CCCC3)CC1	none (no result: GPT2 inhibitor)
Cn1cc(-c2ccc(Cl)cc2)cc1C(=O)O	none
Cc1cc(C)cc(NC(=O)CCCc2nc(-c3ccco3)no2)c1	IP6K1 inh -27 (no result: GPT2 inhibitor) | IP6K1 inh cnf inactive
CC(C)NC(=O)N1CC[C@H](N=C2Nc3cc(F)ccc3N(CC(F)F)c3ccc(Cl)cc32)C1	none | IP6K1 inh cnf inactive
CCOCCCNC(=O)c1ccc2c(c1)NC(=O)C(CS(=O)(=O)Cc1ccc(F)cc1Cl)N2 (configuration not stated)	IP6K1 inh -43 (no result: GPT2 inhibitor) | IP6K1 inh cnf inactive
COc1ccc(S(=O)(=O)N2CCC(C(=O)Nc3cc(C(F)(F)F)ccc3Cl)CC2)cc1	IP6K1 inh -42.8 (no result: GPT2 inhibitor) | IP6K1 inh cnf inactive
C#C[C@]1(O)CC[C@H]2[C@H]3CCc4cc(OC)ccc4[C@H]3CC[C@@]21C	none (no result: IP6K1 inh)
Fc1ccccc1CNCc1ccc(-c2ccnc3[nH]ccc23)cc1	IP6K1 inh -42 | IP6K1 inh cnf inconclusive
CCOC(=O)c1cnc2ccc(-c3cncc(NS(=O)(=O)c4ccccc4)c3)cn12	none | IP6K1 inh cnf inconclusive
CC(Oc1ccccc1)C(=O)OCc1cc(=O)n2nc(C(C)C)sc2n1 (configuration not stated)	IP6K1 inh -30 (no result: GPT2 inhibitor) | IP6K1 inh cnf inactive
Cc1ccc(-n2nc(CO)c(C(=O)NCCCc3ccccc3)n2)cc1	none (no result: GPT2 inhibitor)
COC(=O)N1CCC2(CC1)C(=O)NCN2Cc1ccc(Cl)cc1	none
N[C@H]1CCN2C(=O)c3cc(-c4ccc5c(c4)OCO5)ccc3NC(=O)[C@H]12	IP6K1 inh -30.2 | IP6K1 inh cnf inactive
O=C(NCc1cccnc1)c1ccc2oc(-c3ccc(C(F)(F)F)cc3)nc2c1	none
Cc1cc(NC(=O)Cn2c(=O)nc(-c3ccccc3F)c3cc(Cl)ccc32)ccc1Br	IP6K1 inh -25.4 (no result: GPT2 inhibitor) | IP6K1 inh cnf inactive
O=C(NC1CCN(c2ccc3nnc(-c4ccccc4)n3n2)CC1)C1CC1	none (no result: GPT2 inhibitor)
NCc1cccc(-c2ccccc2F)c1	none
CCCc1cnc(C)nc1N1CCN(Cc2ccccc2F)C(CCO)C1 (configuration not stated)	none
CC(C)C(=O)Nc1cccc(NC2=NS(=O)(=O)c3ccccc32)c1	none (no result: GPT2 inhibitor)
Cc1ncccc1C(=O)N1C[C@@H](COc2ccccc2)[C@H](C(N)=O)C1	none
Cn1nnnc1SCCNCc1ccc(OCc2ccccc2Cl)cc1	none (no result: GPT2 inhibitor)
COc1ccc(C(=O)N2CCCCCCNC(=O)[C@@H]3CCC[C@@H]32)c(OC)c1	none
CCc1nc2nc(C)cc(Nc3cccc(C)c3C)n2n1	IP6K1 inh -32.7 (no result: GPT2 inhibitor) | IP6K1 inh cnf inconclusive
CN1CCC2(CC1)CC(=O)N(CC(=O)N(C)CCc1cnn(C)c1)C2	none
COc1ccccc1N1CCN(C(=O)CCc2ccccc2C)CC1=O	IP6K1 inh -33.9 | IP6K1 inh cnf inactive
O=C(NC1CCN(c2ccc3nnc(-c4ccccc4)n3n2)C1)c1cccc(Cl)c1 (configuration not stated)	none (no result: GPT2 inhibitor)
c1ccc(CN2CCNc3cnc(Nc4ccncn4)cc3C2)cc1	GPT2 inhibitor inconclusive
CN1CCN(c2ccc(-c3cccc(N)c3)nn2)CC1	none
COc1ccc(OC)c([C@@H]2Nc3ccc(C(=O)O)cc3[C@@H]3C=CC[C@@H]32)c1	IP6K1 inh -27.4 (no result: GPT2 inhibitor) | IP6K1 inh cnf inconclusive
COc1cccc(C(=O)NC2CCN(c3cnn(C)c(=O)c3)CC2)c1OC	none
O=c1cc(NCCCN[C@@H]2CCOc3c(Br)cc(Br)cc32)[nH]c2ccsc12	none
Cc1nn(-c2ccccc2)c(OC(=O)c2ccc(Br)cc2)c1S(=O)(=O)c1ccccc1	IP6K1 inh -32.2 (no result: GPT2 inhibitor) | IP6K1 inh cnf inactive
Cn1nnnc1Sc1ncnc2scc(Br)c12	none (no result: GPT2 inhibitor, IP6K1 inh) | IP6K1 inh cnf inactive
O=C(Nc1cccc(Cl)c1Cl)c1cc(S(=O)(=O)N2CCCc3ccccc32)ccc1F	none (no result: GPT2 inhibitor)
Cn1nnnc1SCCNCc1cc(Br)ccc1OCc1ccccc1Cl	IP6K1 inh -41 (no result: GPT2 inhibitor) | IP6K1 inh cnf inactive
Cc1ccc(CNC(=O)N2CCCC(CN3CCC(C)CC3)CC2)cc1 (configuration not stated)	none
O=C(NC1CC1)C1COC2(CCN(C(=O)Cc3cccs3)CC2)N1C(=O)c1ccc(F)cc1 (configuration not stated)	none
CCN(CC)C(=S)SSC(=S)N(CC)CC	GPT2 inhibitor 11µM!, IP6K1 inh -56! | IP6K1 inh cnf 8.9µM
CCOC(=O)c1ccc2c(c1)[C@@H]1C=CC[C@@H]1[C@H](c1cccc(OC)c1OC)N2	none (no result: GPT2 inhibitor)
C#C[C@]1(O)CC[C@H]2[C@@H]3CCc4cc(OC)ccc4[C@H]3CC[C@@]21C	IP6K1 inh -27 | IP6K1 inh cnf inconclusive
CCS(=O)(=O)N1CCC2(CCC2OC)CC1 (configuration not stated)	none
CCN(CC)c1ccc(C(=C2C=CC(=[N+](CC)CC)C=C2)c2cc(S(=O)(=O)O)ccc2S(=O)(=O)[O-])cc1	IP6K1 inh -51 | IP6K1 inh cnf inconclusive
CN(C)C(=O)c1cc(-c2ccc(Cl)cc2)cn1C	IP6K1 inh -33.3 | IP6K1 inh cnf inconclusive
NC(=O)CSc1oc(-c2ccco2)nc1S(=O)(=O)c1ccc(Cl)cc1	none (no result: GPT2 inhibitor)
Cn1nnnc1Sc1ncnc2scc(-c3ccc(Br)cc3)c12	none (no result: GPT2 inhibitor, IP6K1 inh) | IP6K1 inh cnf inactive
c1cc(-c2nc(C3CCOCC3)nn2CC2COCCO2)[nH]n1 (configuration not stated)	none
CCc1nc2ccccc2n1CCCCOc1ccc(C)cc1	none (no result: GPT2 inhibitor)
NC(=O)CSc1oc(-c2ccco2)nc1S(=O)(=O)c1ccc(Br)cc1	IP6K1 inh -33 (no result: GPT2 inhibitor) | IP6K1 inh cnf inconclusive
Cc1ccc(CSc2oc(-c3ccco3)nc2S(=O)(=O)c2ccc(Br)cc2)cc1	IP6K1 inh -32 (no result: GPT2 inhibitor) | IP6K1 inh cnf inactive
CC(C)c1noc(CC2CCN(C(=O)Cc3ccc(F)cc3)CC2)n1	IP6K1 inh -25.7 | IP6K1 inh cnf inactive
CN1CCN(Cc2nc(C3(O)CCN(Cc4ccccc4F)CC3)cs2)CC1	none
CC(C)CC(=O)OC[C@H]1O[C@@](COC(=O)CC(C)C)(O[C@H]2O[C@H](CO)[C@@H](O)[C@H](O)[C@H]2OC(=O)CC(C)C)[C@@H](OC(=O)CC(C)C)[C@@H]1O	none
CN(C)C(=O)C(C)(C)Oc1nn(Cc2cccc(Cl)c2)c2ccccc12	none
COc1ccc(CN2CCNc3cc(Nc4cccnc4)ncc3C2)cc1O	none
O=C(Nc1cc(Cl)ccc1Cl)c1cc(S(=O)(=O)N2CCCc3ccccc32)ccc1F	IP6K1 inh -30 (no result: GPT2 inhibitor) | IP6K1 inh cnf inactive
